PubChem BioAssay AID1024 (Sanford-Burnham Center for Chemical Genomics, 2008)
The whole screen tested about 96,000 compounds, of which about 1,400 (1.5%) were called active. Many of the other results were omitted from the sample, so actives are more common in it than they were. Unmarked numbers belong to inactive results.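 The calls were made as follows: active = activation factor of 2 or more for CYP2C9 at a 5 µM dose; inactive = the rest.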

Each compound was assayed against Cytochrome P450 2C9 (Homo sapiens) (UniProt P11712) (assay: human CYP2C9 activators, primary screen, biochemical, luminescence (AID 1024;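 also: 0 = sulfaphenazole-blocked wells and 1 = vehicle-only wells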)). Details: recombinant CYP2C9, luciferin-H conversion, at 5 µM, hits give high values, factor 1 = untreated enzyme, 0 = blocked.
Chain of Cytochrome P450 2C9 (Homo sapiens) (P11712 whole entry, looked up): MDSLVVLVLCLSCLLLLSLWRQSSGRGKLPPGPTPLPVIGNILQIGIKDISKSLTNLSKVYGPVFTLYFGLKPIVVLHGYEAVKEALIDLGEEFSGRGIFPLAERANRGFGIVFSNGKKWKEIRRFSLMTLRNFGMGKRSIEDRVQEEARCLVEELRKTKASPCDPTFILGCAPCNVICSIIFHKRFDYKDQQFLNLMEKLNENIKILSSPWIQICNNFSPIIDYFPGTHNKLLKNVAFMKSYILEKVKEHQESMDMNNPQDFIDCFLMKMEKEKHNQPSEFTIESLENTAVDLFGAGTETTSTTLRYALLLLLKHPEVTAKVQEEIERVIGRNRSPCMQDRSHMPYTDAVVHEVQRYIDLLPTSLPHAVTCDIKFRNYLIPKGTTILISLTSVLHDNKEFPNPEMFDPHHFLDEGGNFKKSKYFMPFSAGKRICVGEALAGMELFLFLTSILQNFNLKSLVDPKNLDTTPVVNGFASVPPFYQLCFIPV
`CC(=O)Cc1nsc(NC(=O)c2csc3c2CCCC3)n1` gave an activation factor of 0.7. Work on `COc1cc(/C=N\NC(=O)CNC(=O)c2cccc([N+](=O)[O-])c2)ccc1O` yielded an activation factor of 1.1. With `O=S(=O)(NCCOc1cccc2cccnc12)c1ccc(F)cc1` the activation factor was 3.3 (active). With `COc1ccc(Cl)cc1NC(=O)c1oc(C)nc1C` the activation factor was 2.7 (active). Work on `Cc1nc2cc(NC(=O)CSc3nc4c(C)cccc4cc3C#N)ccc2s1` yielded an activation factor of 0.7. `O=C(NCc1ccccn1)c1cc2ccccc2oc1=O` was tested, and the activation factor was 1.3. In the case of `COc1ccc(Cl)cc1S(=O)(=O)N1CCN(CC(=O)C(C)(C)C)CC1`, the activation factor is reported as 2.4 (active). Compound `O=C(CSCc1ccc([N+](=O)[O-])cc1)NCCSCc1ccccc1` has an activation factor of 0.6. With `CCOC(=O)n1c(SCC(=O)N(CC)CC)nc2ccccc21` the activation factor was 0.7. `C=CCNC(=O)c1cc(-c2ccccc2O)on1` gave an activation factor of 1.5. For `CCn1cc(C(=O)N/N=C(/C)c2ccc(F)cc2)c(=O)c2cc(F)c(N3CCCC3)cc21`, the activation factor was 0.9. For `COc1cccc(C(=O)c2cc3ccc(O)cc3oc2=O)c1`, the activation factor was 0.1. Work on `O=C(COc1ccccc1)NCc1ccc2c(c1)OCO2` yielded an activation factor of 0.7. `CN=C1S/C(=C\c2ccc(Sc3ccc(Cl)cc3)o2)C(=O)N1C` showed an activation factor of 0.7. `CCC(=O)Nc1ccc(S(=O)(=O)NCC2CCCO2)cc1` (stereo unspecified) showed an activation factor of 1. Compound `O=S(=O)(NCc1ccccn1)c1ccc(F)cc1` has an activation factor of 1. Compound `CCOC(=O)C1CN(S(=O)(=O)c2ccc(F)cc2)C1` has an activation factor of 0.9. In the case of `O=C(Nc1ccc(S(=O)(=O)N2CCc3ccccc3C2)cc1)c1ccccc1`, the activation factor is reported as 1. With `COc1cccc(NC(=O)c2ccccc2SC)c1` the activation factor was 1. For `Cc1csc(=NC(=O)c2ccccc2)n1CCO`, the activation factor was 0.7. With `Cc1nc(C)c(C(=O)Nc2ccc(C)c(F)c2)o1` the activation factor was 1. In the case of `Cc1nn(C)c(Oc2ccccc2)c1CCNS(=O)(=O)c1ccc(F)cc1`, the activation factor is reported as 0.5. `CCOc1ccccc1Nc1nnc(SCC(=O)Nc2cc(C)on2)s1` was tested, and the activation factor was 0.9. `CN1OC(COC(=O)c2ccc(Cl)cc2)CC1c1ccccc1` (stereo unspecified) was tested, and the activation factor was 0.6. `Cc1cc([N+](=O)[O-])ccc1NCc1cccc([N+](=O)[O-])c1` showed an activation factor of 1. With `CCN(CC)S(=O)(=O)c1ccc2c3c(cccc13)C(=O)S2` the activation factor was 1.5. In the case of `COC(=O)C(C)N(C#N)c1nc(C)nc(C)n1` (stereo unspecified), the activation factor is reported as 2.4 (active). In the case of `COc1ccc(Cl)cc1C(=O)NCC#N`, the activation factor is reported as 1.8. For `C=CCOC(=O)C1=C(C)NC(C)=C(C(=O)OCC=C)C1c1cccs1`, the activation factor was 0. Compound `COCc1cc(C)nc2sc3c(=O)n(-c4cccc5ccccc45)nnc3c12` has an activation factor of 0.7. In the case of `CC(C)(C)NS(=O)(=O)CC12CCC(CC1=O)C2(C)C` (stereo unspecified), the activation factor is reported as 0.8. With `COc1ccc(S(=O)(=O)N2CCCC(C(=O)N3CCN(C)CC3)C2)cc1C` (stereo unspecified) the activation factor was 1.2. `Cc1ccc(S(=O)(=O)N(C)CC(=O)N2CCc3ccccc32)cc1` was tested, and the activation factor was 2.3 (active). In the case of `O=C(Nc1ccc2c(c1)OCO2)C1CC(c2c(F)cccc2Cl)=NO1` (stereo unspecified), the activation factor is reported as 2.6 (active). Compound `CCOc1ccc(S(=O)(=O)N2CCCCCC2)c2ccccc12` has an activation factor of 1.5. `COc1ccccc1NC(=O)c1ccc(C)s1` was tested, and the activation factor was 3.5 (active). In the case of `COc1ccccc1-c1nnc(SCC(=O)N2CC(C)CC(C)C2)o1` (stereo unspecified), the activation factor is reported as 3.9 (active). In the case of `O=C(NCc1ccccc1Cl)c1csc2c1CCCCC2`, the activation factor is reported as 2.5 (active). Compound `Cc1ccc(S(=O)(=O)NCC(=O)OCC(=O)N2CCc3ccccc32)cc1` has an activation factor of 1.3. In the case of `COc1cccc(C(=O)NNC(=O)c2ccccc2Br)c1`, the activation factor is reported as 2.8 (active). `O=C(CN1CCN(S(=O)(=O)c2ccc(Cl)s2)CC1)NCc1ccc(Cl)cc1` gave an activation factor of 0.4. `Cc1c(Nc2cc(N3CCCC(C)C3)c3nonc3c2[N+](=O)[O-])c(=O)n(-c2ccccc2)n1C` (stereo unspecified) showed an activation factor of 0.6. With `COc1ccc(CNC(=O)C2CCC(CNc3c(N4CCOCC4)c(=O)c3=O)CC2)cc1` (stereo unspecified) the activation factor was 1.1. With `O=S(=O)(NCC1CCCO1)c1ccc2ccccc2c1` (stereo unspecified) the activation factor was 3 (active). With `O=C(NC1CCCCC1)C1CC(=O)N(CCc2ccccc2)C1` (stereo unspecified) the activation factor was 1. In the case of `Cc1cc(C)nc(NC(=O)Nc2ccccc2C(F)(F)F)n1`, the activation factor is reported as 2.9 (active). `CC(C)CC(=O)Nc1cc(C(F)(F)F)ccc1N1CCOCC1` was tested, and the activation factor was 0.9. `COc1cc(C2C(C(=O)OCCC#N)=C(C)NC3=C2S(=O)(=O)c2ccccc23)cc(OC)c1OC` (stereo unspecified) showed an activation factor of 0.5. In the case of `CCc1cc(C(c2ccccc2OC)N2CCOCC2)c(NC(=O)c2ccccc2)s1` (stereo unspecified), the activation factor is reported as 0.1. `O=C(CN1CCOCC1)Nc1ccccc1` was tested, and the activation factor was 0.9. `COc1ccc(CCNC(=O)COC(=O)c2ccc[nH]c2=O)cc1` gave an activation factor of 0.8. Compound `CCOC(=O)c1c(NC(=O)c2ccc(N3CCOCC3)c([N+](=O)[O-])c2)sc(C)c1C` has an activation factor of 0.9. `O=C(Nc1nccs1)C1CCCN1S(=O)(=O)c1cccc2cccnc12` (stereo unspecified) gave an activation factor of 0.5. `CCOC(=O)C1(S(=O)(=O)c2ccc(Cl)cc2)CCN(Cc2ccccc2)CC1` gave an activation factor of 0.8. With `COc1ccccc1CNS(=O)(=O)c1ccc(C)cc1` the activation factor was 2.6 (active). For `Cc1ccc(-c2nn(-c3ccccc3)cc2/C=N/NC(=O)c2ccc3c(c2)OCO3)cc1`, the activation factor was 0.2. For `Cc1ccn(C(CC(=O)c2ccc(Br)cc2)C(=O)O)n1` (stereo unspecified), the activation factor was 2.1 (active). `Cc1ccc(S(=O)(=O)NCCN2CCOCC2)cc1C` gave an activation factor of 0.8. In the case of `Cc1nn(Cc2ccc(Cl)c(Cl)c2)c(C)c1NC(=O)c1cc(C2CC2)on1`, the activation factor is reported as 0. In the case of `COC(=O)c1cc(Cl)c(NC(=O)c2ccco2)cc1OC`, the activation factor is reported as 2.4 (active). For `O=C(Cn1nc(C(F)(F)F)c2c1CCC2)NCc1ccc(F)cc1`, the activation factor was 3.2 (active). With `Cc1ccc(S(=O)(=O)N2CCCC2C(=O)NCc2ccco2)cc1` (stereo unspecified) the activation factor was 1.5. With `COc1ccc(/C=C(\NC(=O)c2ccc(OC)c(OC)c2)C(=O)NCCc2c[nH]c3ccccc23)cc1` the activation factor was 0.6. `COc1ccc(C(=O)N2CCc3cc(OC)c(OC)cc3C2c2cccc([N+](=O)[O-])c2)cc1` (stereo unspecified) gave an activation factor of 0.4. Compound `COc1ccc(S(=O)(=O)Nc2ccc(S(=O)(=O)N3CCCCC3)cc2)cc1OC` has an activation factor of 0.1. `CCOc1cc(N2CCOCC2)c(OCC)cc1NC(=O)COc1cccc2cccnc12` showed an activation factor of 1. `Cc1cc(SCC(=O)c2ccccc2)nc(SCC(=O)c2ccccc2)n1` was tested, and the activation factor was 0.3. For `CCOc1ccccc1C(=O)NCCCn1ccnc1`, the activation factor was 0.3. Work on `Cc1ccc(NC(=O)C2CC(c3ccc(F)cc3)=NO2)cc1` (stereo unspecified) yielded an activation factor of 0.8. `Cc1ccc2c(c1)-c1c(ssc1=S)C(C)(C)N2C(=O)CN1C(=O)c2ccccc2C1=O` was tested, and the activation factor was 0.2. Work on `COc1ccc(S(=O)(=O)Nc2ccc(F)cc2)c(C)c1C` yielded an activation factor of 0.3.
